Test results as given in PubChem BioAssay (NCATS).
Records with an inconclusive call do not appear. Entries that show only a call come without a potency. Activity calls are given as the source filed them. Calls come from the whole dose curve; as a rule, active = well fitted inhibition curve with a large enough effect; inconclusive = small, poorly fitted or top-dose-only effect; inactive = flat fitted curve, though single readings scatter.

System: Zika virus NS2B-NS3 protease
Assay: Primary screen GU AMC qHTS for Zika virus inhibitors (AID 1347154); note: nearly all actives have a fitted effect of over 70% in size
Conditions: Zika NS2B-NS3 unlinked protease, AMC fluorogenic substrate; series mostly up to 54.1 µM
Outline: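 Fluorogenic AMC-substrate cleavage by noncovalent NS2B-NS3 protease complex (25 nM, pH 8.0 Tris buffer with Tween 20) followed for 15 minutes at room temperature (~20% conversion). Percent inhibition from ex340/em450 signal change, fitted by 4-parameter Hill equation.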

Structure (SMILES)	Potency
COc1ccc(/C=N/NC(=O)c2ccncc2)cc1OC	inactive
CCN(CC)CCOC(=O)C1(c2ccccc2)CCCC1	inactive
COc1ccc(-c2cc(C(F)F)nn2-c2ccc(S(N)(=O)=O)cc2)cc1F	inactive
CCCCCN=C(N)N/N=C/c1c[nH]c2ccc(OC)cc12	inactive
CCOc1ccc(NC(C)=O)cc1	inactive
CCc1cc(Cl)c(OC)c(C(=O)NC[C@@H]2CCCN2CC)c1O	inactive
CCN(CC)CCNC(=O)c1cc(Br)c(N)cc1OC	inactive
O=C(Nc1cccc(C2=NCCN2)c1)Nc1cccc(C2=NCCN2)c1	inactive
Nc1nc(-c2ccccc2)c(Br)c(=O)[nH]1	inactive
O=C(O)CCC(=O)Nc1ccc(S(=O)(=O)Nc2nccs2)cc1	inactive
CCOCCn1c(N2CCCN(C)CC2)nc2ccccc21	inactive
Cc1cn([C@H]2C[C@H](F)[C@@H](CO)O2)c(=O)[nH]c1=O	inactive
Nc1ccc(C(=O)NCC(=O)O)cc1	inactive
C[C@@H](O)[C@H]1C(=O)N2C(C(=O)O)=C([C@H]3CCCO3)S[C@H]12	inactive
C#C[C@]1(O)CC[C@H]2[C@@H]3[C@H](C)CC4=C(CCC(=O)C4)[C@H]3CC[C@@]21C	inactive
CNCCc1ccccn1	inactive

Structure (SMILES)	Potency
FC(F)(F)C(F)(F)C(F)(F)C(F)(F)C(F)(F)C(F)(F)C(F)(F)C(F)(F)Br	inactive
O=C(CCN1CCN2CCCC2C1)N1c2ccccc2Sc2ccc(Cl)cc21 (centres undefined)	inactive
CC(=O)O[C@H]1C[C@@H]2CC[C@@H]3[C@H](CC[C@@]4(C)[C@H]3C[C@H]([N+]3(C)CCCCC3)[C@@H]4OC(C)=O)[C@@]2(C)C[C@@H]1N1CCCCC1	inactive
C/C=C/C=N/NC(=O)c1ccncc1	inactive
CCOC(=O)[C@@](C)(N)Cc1ccc(O)c(O)c1	inactive
O=C(Nc1ccccc1)OCC(CN1CCCCC1)OC(=O)Nc1ccccc1 (centres undefined)	inactive
Cc1nc(-c2ccc(Cl)cc2)oc1COC(C)(C)C(=O)O	inactive
O=c1[nH]c(=O)n([C@H]2C[C@H](O)[C@@H](CO)O2)cc1F	inactive
Clc1cccc(C(c2ccc3nc[nH]c3c2)n2ccnc2)c1 (centres undefined)	inactive
Nc1nc(Cl)nc2c1ncn2[C@@H]1O[C@H](CO)[C@@H](O)[C@@H]1F	inactive
Cc1cc(C)cc(OCC2CNC(=O)O2)c1 (centres undefined)	inactive
CC(C)NCC(O)c1ccc2ccccc2c1 (centres undefined)	inactive
O=S(=O)(O)c1ccc(O)cc1	inactive
CCCCN1C[C@H](O)[C@@H](O)[C@H](O)[C@H]1CO	inactive
Cc1ccccc1OCC(O)CO (centres undefined)	inactive
CC(=O)O[C@]1(C(C)=O)CC[C@H]2[C@@H]3C=C(C)C4=CC(=O)CC[C@]4(C)[C@H]3CC[C@@]21C	inactive

System: not listed separately
Assay: qHTS to identify inhibitors of the type 1 interferon - major histocompatibility complex class I in skeletal muscle: primary screen against the NCATS Pharmaceutical Collection (AID 1347407);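 note: luminescence of HiBiT knocked into endogenous HLA-B as interferon-induced MHC class I level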
Conditions: human skeletal muscle cells, IFN-b-induced MHC-I HiBiT luminescence, 24 h; series mostly up to 45.9 µM
Outline: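 Compounds […] were added to CRISPR-engineered HLA-B-HiBiT C25cl48 human myoblasts with 4.0 ng/ml IFN-beta. After 24 hrs at 37 C, cells were lysed and HiBiT luminescence measured.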

Structure (SMILES)	Potency
COc1ccc(/C=N/NC(=O)c2ccncc2)cc1OC	inactive
CCN(CC)CCOC(=O)C1(c2ccccc2)CCCC1	inactive
COc1ccc(-c2cc(C(F)F)nn2-c2ccc(S(N)(=O)=O)cc2)cc1F	inactive
CN(Cc1ccc(C(C)(C)C)cc1)Cc1cccc2ccccc12	inactive
COc1ccc(CCN(C)CCCN2CCc3cc(OC)c(OC)cc3CC2=O)cc1OC	inactive
CCC(Cc1c(I)cc(I)c(N)c1I)C(=O)O (centres undefined)	inactive
CCOc1ccc(NC(C)=O)cc1	inactive
CCc1cc(Cl)c(OC)c(C(=O)NC[C@@H]2CCCN2CC)c1O	inactive
CCN(CC)CCNC(=O)c1cc(Br)c(N)cc1OC	inactive
COc1cc(NS(=O)(=O)c2ccc(N)cc2)ncn1	inactive
CCCCc1cc2ccccc2c(OCCN(C)C)n1	inactive
O=C(Nc1cccc(C2=NCCN2)c1)Nc1cccc(C2=NCCN2)c1	inactive
Nc1nc(-c2ccccc2)c(Br)c(=O)[nH]1	inactive
O=C(O)CCC(=O)Nc1ccc(S(=O)(=O)Nc2nccs2)cc1	inactive
CCOCCn1c(N2CCCN(C)CC2)nc2ccccc21	inactive
Cc1cn([C@H]2C[C@H](F)[C@@H](CO)O2)c(=O)[nH]c1=O	inactive
Nc1ccc(C(=O)NCC(=O)O)cc1	inactive
C[C@@H](O)[C@H]1C(=O)N2C(C(=O)O)=C([C@H]3CCCO3)S[C@H]12	inactive
C#C[C@]1(O)CC[C@H]2[C@@H]3[C@H](C)CC4=C(CCC(=O)C4)[C@H]3CC[C@@]21C	inactive

Structure (SMILES)	Potency
CNCCc1ccccn1	inactive
FC(F)(F)C(F)(F)C(F)(F)C(F)(F)C(F)(F)C(F)(F)C(F)(F)C(F)(F)Br	inactive
O=C(CCN1CCN2CCCC2C1)N1c2ccccc2Sc2ccc(Cl)cc21 (centres undefined)	inactive
CC(=O)O[C@H]1C[C@@H]2CC[C@@H]3[C@H](CC[C@@]4(C)[C@H]3C[C@H]([N+]3(C)CCCCC3)[C@@H]4OC(C)=O)[C@@]2(C)C[C@@H]1N1CCCCC1	inactive
C/C=C/C=N/NC(=O)c1ccncc1	inactive
CCOC(=O)[C@@](C)(N)Cc1ccc(O)c(O)c1	inactive
O=C(Nc1ccccc1)OCC(CN1CCCCC1)OC(=O)Nc1ccccc1 (centres undefined)	inactive
CC[C@]12CCCN3CCc4c(n(c5ccccc45)C(=O)C1)[C@@H]32	inactive
Cc1nc(-c2ccc(Cl)cc2)oc1COC(C)(C)C(=O)O	inactive
O=c1[nH]c(=O)n([C@H]2C[C@H](O)[C@@H](CO)O2)cc1F	inactive
Clc1cccc(C(c2ccc3nc[nH]c3c2)n2ccnc2)c1 (centres undefined)	inactive
Cc1cc(C)cc(OCC2CNC(=O)O2)c1 (centres undefined)	inactive
CC(C)NCC(O)c1ccc2ccccc2c1 (centres undefined)	inactive
O=S(=O)(O)c1ccc(O)cc1	inactive
NC(=O)c1ccccc1O	inactive
CCCCN1C[C@H](O)[C@@H](O)[C@H](O)[C@H]1CO	inactive
Cc1ccccc1OCC(O)CO (centres undefined)	inactive
CCOc1cc(OCC)c(C(=O)CCC(=O)O)cc1OCC	inactive
